{
  "source": "PubChem BioAssay (EPA / NIEHS)",
  "note": "Results filed as inconclusive are left out. Active and inactive are the calls of the source. Rule for the calls: active = hit-call score of the fitted dose curve at least 0.9, where 1 is the maximum; inconclusive = response in the unintended direction; inactive = score below 0.9.",
  "data": [
    {"molecular_target": "Nuclear receptor subfamily 1 group I member 3 (Homo sapiens) (UniProt Q14994)", "sequence (Q14994 whole entry, looked up)": "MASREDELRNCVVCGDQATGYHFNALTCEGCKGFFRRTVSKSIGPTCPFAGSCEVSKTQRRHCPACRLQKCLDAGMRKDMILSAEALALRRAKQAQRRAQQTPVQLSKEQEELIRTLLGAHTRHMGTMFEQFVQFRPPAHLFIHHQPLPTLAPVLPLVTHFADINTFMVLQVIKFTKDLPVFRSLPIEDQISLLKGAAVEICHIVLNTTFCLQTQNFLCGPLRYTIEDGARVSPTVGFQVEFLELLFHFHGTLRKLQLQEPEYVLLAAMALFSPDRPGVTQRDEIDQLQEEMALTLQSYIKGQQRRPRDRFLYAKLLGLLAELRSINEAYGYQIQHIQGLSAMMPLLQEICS", "assay": "ATG_CAR_TRANS: Attagene TRANS-FACTORIAL HepG2 Assay for human Constitutive Androstane Receptor (CAR) (AID 2282969);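 note: activators raise reporter mRNA above DMSO so AC50 marks induction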", "conditions": "HepG2 Attagene TRANS-FACTORIAL CAR reporter", "procedure": "ATG_TRANS is a cell-based, multiplexed-readout assay that uses HepG2, a human liver cell line, with measurements taken at 24 hours after chemical dosing in a 24-well plate.ATG_CAR_TRANS is one of 30 assay component(s) measured or calculated from the ATG_TRANS assay. It is designed to make measurements of mRNA induction, a form of inducible reporter, as detected with fluorescence intensity signals by Reverse transcription polymerase chain reaction (RT-PCR) and Capillary electrophoresis technology.Data from the assay component ATG_CAR_TRANS was analyzed into 1 assay endpoint. This assay endpoint, ATG_CAR_TRANS, was analyzed in the positive analysis fitting direction relative to DMSO as the negative control and baseline of activity. Using a type of inducible reporter, measures of mRNA for gain-of-signal activity can be used to understand the reporter gene at the transcription factor-level as they relate to the gene NR1I3. Furthermore, this assay endpoint can be referred to as a primary readout, because this assay has produced multiple assay endpoints where this one serves a reporter gene function. To generalize the intended target to other relatable targets, this assay endpoint is annotated to the nuclear receptor intended target family, where the subfamily is non-steroidal.\nHuman liver HepG2 cells are transiently transfected with multiple reporter transcription units (MRTUs) in 6-well plates using FuGene 6 reagent (Roche; 3 ml FuGene/1 mg DNA). The MRTU constructs are regulated by a cis-regulating element (promoter). […] A major difference between the CIS and TRANS system is that in CIS activities of endogenous TFs are measured, whereas the TRANS assay evaluates changes in activities of exogenous, chimeric NR-Gal4 proteins. […] At the end of 24 hour incubation, total RNA was isolated using TriZol reagent (Invitrogen). The isolated RNA is then reverse-transcribed using oligo(dT) primer and Mo-MLV reverse transcriptase (Invitrogen) with DNAse I (Ambion) treatment for 30 min. The one-tenth of the produced cDNA was amplified by PCR using Taq DNA polymerase (Invitrogen) and two reporter sequence-specific primers. The PCR products were fluorescently labeled by primer extension with 6-arboxyfluorescein (6-FAM) 5'-labeled reporter sequence-specific primer (2 min at 95 C, 20 s at 68 C and 10 min at 72 C) and these products were digested with 5U of HpaI (New England Biolabs) for 2h at 37 C. The fragments were purified using Qiaquick PCR columns (Qiagen), analyzed on an ABI 3130xL genetic analyzer (Applied Biosystems) with peak positions identified by using a set of X-rhodamine (ROX)-labeled MapMarker1000 molecular weight standards (BioVentures). The raw capillary electrophoresis data was processed using Attagraph software (Attagene).", "values": [
      {"compound": "C1CCC(C2CCCCC2)CC1", "outcome": "inactive"},
      {"compound": "Brc1c(Br)c(Br)c(Oc2c(Br)c(Br)c(Br)c(Br)c2Br)c(Br)c1Br", "outcome": "inactive"},
      {"compound": "CCOc1cc(C=O)ccc1O", "outcome": "inactive"},
      {"compound": "Cc1cc(-c2cc(C)c(N)c(C)c2)cc(C)c1N", "outcome": "inactive"},
      {"compound": "CC[N+](CC)(CC)CC", "outcome": "inactive"},
      {"compound": "C=CC(=O)NC(C)(C)CC(C)=O", "outcome": "inactive"},
      {"compound": "O=S(=O)(c1ccc(Cl)cc1)c1cc(Cl)c(Cl)cc1Cl", "outcome": "inactive"},
      {"compound": "CCCCOC(=O)COC(=O)c1ccccc1C(=O)OCCCC", "outcome": "inactive"},
      {"compound": "Cc1ccc(CCl)cc1", "outcome": "inactive"},
      {"compound": "C1CN2CCN1CC2", "outcome": "inactive"},
      {"compound": "OC(Cc1ccccc1Cl)(Cn1cncn1)C1(Cl)CC1", "note": "(stereo not given)", "outcome": "inactive"},
      {"compound": "CN(C)c1ccc(N=O)cc1", "outcome": "inactive"},
      {"compound": "CCOCn1c(-c2ccc(Cl)cc2)c(C#N)c(Br)c1C(F)(F)F", "outcome": "inactive"},
      {"compound": "CCCCS(=O)(=O)Cl", "outcome": "inactive"},
      {"compound": "Nc1nc(N)nc(Cl)n1", "outcome": "inactive"},
      {"compound": "CC(C)(C)c1cc([N+](=O)[O-])cc(C(C)(C)C)c1O", "outcome": "inactive"},
      {"compound": "Nc1ccc(-c2ccccc2)cc1", "outcome": "inactive"},
      {"compound": "C=CCN=C=S", "outcome": "inactive"},
      {"compound": "c1ccc2sc(SNC3CCCCC3)nc2c1", "outcome": "inactive"},
      {"compound": "Cc1cc(Cl)ccc1OCCCC(=O)O", "outcome": "inactive"},
      {"compound": "Fc1cccc(Cl)c1CCl", "outcome": "inactive"},
      {"compound": "CCC(C)(C#N)N=NC(C)(C#N)CC", "note": "(stereo not given)", "outcome": "inactive"},
      {"compound": "COC(F)(C(F)(F)C(F)(F)F)C(F)(C(F)(F)F)C(F)(F)F", "note": "(stereo not given)", "outcome": "inactive"},
      {"compound": "CC(C)(C1CCC(O)CC1)C1CCC(O)CC1", "note": "(stereo not given)", "outcome": "inactive"},
      {"compound": "CCNc1nc(NCC)nc(SC)n1", "outcome": "inactive"},
      {"compound": "O=C(O)C1(c2ccc3c(c2)OC[C@H](Cc2ccc(-c4ccccc4)cc2)[C@H]3O)CCCC1", "outcome": "inactive"},
      {"compound": "CC(F)(F)CC(F)(F)F", "outcome": "inactive"},
      {"compound": "CS(=O)(=O)c1ccc(C(=O)C2C(=O)CCCC2=O)c(Cl)c1COCC(F)(F)F", "outcome": "inactive"},
      {"compound": "CC(C)(C)c1ccc(CCOc2ncnc3ccccc23)cc1", "outcome": "inactive"},
      {"compound": "CCCSP(=S)(OCC)Oc1ccc(Cl)cc1Cl", "note": "(stereo not given)", "outcome": "inactive"},
      {"compound": "O=S(=O)(Oc1ccc(Cl)cc1)c1ccc(Cl)cc1", "outcome": "inactive"},
      {"compound": "Clc1cnc(Oc2ccc(Oc3ncc(Cl)cc3Cl)cc2)c(Cl)c1", "outcome": "inactive"},
      {"compound": "O=S1OC[C@@H]2[C@H](CO1)[C@]1(Cl)C(Cl)=C(Cl)[C@@]2(Cl)C1(Cl)Cl", "note": "(stereo not given in full)", "outcome": "inactive"},
      {"compound": "C[CH2][Hg][S]c1ccccc1C(=O)O", "outcome": "inactive"},
      {"compound": "CCOC(=O)Cc1ccccc1", "outcome": "inactive"},
      {"compound": "O=C1C=CC(=O)c2ccccc21", "outcome": "inactive"},
      {"compound": "Cc1ccc2nc3sc(=O)sc3nc2c1", "outcome": "inactive"},
      {"compound": "C#CCOC(=O)/C=C(C)/C=C/CC(C)CCCC(C)C", "note": "(stereo not given)", "outcome": "inactive"},
      {"compound": "CC(C)[C@@H](Nc1ccc(C(F)(F)F)cc1Cl)C(=O)OC(C#N)c1cccc(Oc2ccccc2)c1", "note": "(stereo not given in full)", "outcome": "inactive"},
      {"compound": "Cc1c([N+](=O)[O-])c(C)c([N+](=O)[O-])c(C(C)(C)C)c1[N+](=O)[O-]", "outcome": "inactive"}
    ]}
  ]
}
